According to PubChem BioAssay (EPA / NIEHS):
Inconclusive results are not listed. Calls of active or inactive are those of the source. The calls were made as follows, unless noted: active = hit-call score of the fitted dose curve at least 0.9, where 1 is the maximum; inconclusive = response in the unintended direction; inactive = score below 0.9.

Experiments:
[1] = molecular target: Glucocorticoid receptor (Homo sapiens) (UniProt P04150); assay: ATG_GR_TRANS: Attagene TRANS-FACTORIAL HepG2 Assay for human Glucocorticoid Receptor (GR) (AID 2282978); settings: HepG2 Attagene TRANS GR reporter, mRNA transcription;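 also: activators score as hits since higher reporter transcript over DMSO is fitted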
Sequence of Glucocorticoid receptor (Homo sapiens) (P04150 whole entry, looked up): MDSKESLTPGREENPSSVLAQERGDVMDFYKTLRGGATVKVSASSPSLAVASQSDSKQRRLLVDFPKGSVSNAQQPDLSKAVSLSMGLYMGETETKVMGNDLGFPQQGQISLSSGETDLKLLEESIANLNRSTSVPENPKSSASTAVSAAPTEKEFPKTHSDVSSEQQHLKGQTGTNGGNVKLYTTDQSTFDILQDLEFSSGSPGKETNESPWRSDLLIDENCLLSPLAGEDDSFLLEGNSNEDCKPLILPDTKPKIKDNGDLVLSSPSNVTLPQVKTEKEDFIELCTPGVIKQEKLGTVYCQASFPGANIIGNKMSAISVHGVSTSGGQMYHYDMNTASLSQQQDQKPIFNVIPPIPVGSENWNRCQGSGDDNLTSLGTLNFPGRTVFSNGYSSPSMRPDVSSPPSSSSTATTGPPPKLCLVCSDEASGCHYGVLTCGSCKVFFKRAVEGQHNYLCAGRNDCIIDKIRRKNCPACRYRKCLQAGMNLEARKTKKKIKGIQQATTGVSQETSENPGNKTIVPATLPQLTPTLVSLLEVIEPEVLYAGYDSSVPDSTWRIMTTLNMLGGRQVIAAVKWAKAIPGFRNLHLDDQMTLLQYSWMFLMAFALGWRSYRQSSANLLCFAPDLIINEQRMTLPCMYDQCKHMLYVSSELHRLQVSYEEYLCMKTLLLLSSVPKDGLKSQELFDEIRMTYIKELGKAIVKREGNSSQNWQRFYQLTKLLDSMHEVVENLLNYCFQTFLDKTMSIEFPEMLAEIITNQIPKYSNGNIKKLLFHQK
Procedure, shortened: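 After 24 h incubation with test chemical, transfected HepG2 cells were lysed for RNA; reporter cDNA was amplified, FAM-labelled, HpaI-digested and sized on a capillary analyser. Signal gain relative to DMSO was scored.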

[2] = molecular target: Oxysterols receptor LXR-alpha (Homo sapiens) (UniProt Q13133); assay: ATG_LXRa_TRANS: Attagene TRANS-FACTORIAL HepG2 Assay for human Liver X Receptor alpha (LXRa) (AID 2282980); settings: HepG2 Attagene TRANS reporter, LXRa transactivation
Sequence of Oxysterols receptor LXR-alpha (Homo sapiens) (Q13133 whole entry, looked up): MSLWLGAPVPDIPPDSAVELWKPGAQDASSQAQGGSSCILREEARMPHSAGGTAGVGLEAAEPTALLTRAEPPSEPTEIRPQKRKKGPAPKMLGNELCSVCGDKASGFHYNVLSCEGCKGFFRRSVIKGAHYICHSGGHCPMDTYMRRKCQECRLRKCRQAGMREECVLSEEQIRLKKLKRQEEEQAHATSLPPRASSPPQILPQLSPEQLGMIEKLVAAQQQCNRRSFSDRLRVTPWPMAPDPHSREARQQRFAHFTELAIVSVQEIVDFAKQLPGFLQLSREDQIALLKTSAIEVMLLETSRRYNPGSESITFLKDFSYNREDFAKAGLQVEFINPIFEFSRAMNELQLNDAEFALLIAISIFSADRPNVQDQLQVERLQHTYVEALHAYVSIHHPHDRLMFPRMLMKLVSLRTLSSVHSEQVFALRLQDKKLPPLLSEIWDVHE
Procedure, shortened: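 Transient HepG2 transfectants, 24 h dosing, RT-PCR/CE mRNA reporter quantitation; gain-of-signal vs DMSO.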

[3] = molecular target: Oxysterols receptor LXR-beta (Homo sapiens) (UniProt P55055); assay: ATG_LXRb_TRANS: Attagene TRANS-FACTORIAL HepG2 Assay for human Liver X Receptor beta (LXRb) (AID 2282981); settings: HepG2 Attagene TRANS GAL4-LXRb reporter, mRNA
Sequence of Oxysterols receptor LXR-beta (Homo sapiens) (P55055 whole entry, looked up, the tested form may be a part): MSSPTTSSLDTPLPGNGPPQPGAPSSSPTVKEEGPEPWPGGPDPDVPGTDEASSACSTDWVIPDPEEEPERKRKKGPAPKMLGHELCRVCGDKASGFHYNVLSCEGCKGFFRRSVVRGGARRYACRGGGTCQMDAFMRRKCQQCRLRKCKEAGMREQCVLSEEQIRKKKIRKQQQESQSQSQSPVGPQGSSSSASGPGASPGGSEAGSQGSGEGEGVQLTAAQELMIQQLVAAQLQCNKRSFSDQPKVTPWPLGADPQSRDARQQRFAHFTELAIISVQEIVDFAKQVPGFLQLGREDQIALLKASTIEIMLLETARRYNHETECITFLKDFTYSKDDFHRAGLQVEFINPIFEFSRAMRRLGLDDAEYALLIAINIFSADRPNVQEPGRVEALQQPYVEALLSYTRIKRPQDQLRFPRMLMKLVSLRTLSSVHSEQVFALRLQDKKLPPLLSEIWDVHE
Procedure, shortened: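 Multiplexed reporter assay, HepG2, 24 h dosing. Fluorescence of labelled RT-PCR products after capillary electrophoresis gives transcript level; positive fitting direction relative to DMSO.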

[4] = molecular target: Hepatocyte nuclear factor 4-alpha (Homo sapiens) (UniProt P41235); assay: ATG_HNF4a_TRANS: Attagene TRANS-FACTORIAL HepG2 Assay for human Hepatocyte Nuclear Factor 4 alpha (HNF4a) (AID 2282982); settings: HepG2 HNF4a transactivation reporter, mRNA readout
Sequence of Hepatocyte nuclear factor 4-alpha (Homo sapiens) (P41235 whole entry, looked up, the tested form may be a part): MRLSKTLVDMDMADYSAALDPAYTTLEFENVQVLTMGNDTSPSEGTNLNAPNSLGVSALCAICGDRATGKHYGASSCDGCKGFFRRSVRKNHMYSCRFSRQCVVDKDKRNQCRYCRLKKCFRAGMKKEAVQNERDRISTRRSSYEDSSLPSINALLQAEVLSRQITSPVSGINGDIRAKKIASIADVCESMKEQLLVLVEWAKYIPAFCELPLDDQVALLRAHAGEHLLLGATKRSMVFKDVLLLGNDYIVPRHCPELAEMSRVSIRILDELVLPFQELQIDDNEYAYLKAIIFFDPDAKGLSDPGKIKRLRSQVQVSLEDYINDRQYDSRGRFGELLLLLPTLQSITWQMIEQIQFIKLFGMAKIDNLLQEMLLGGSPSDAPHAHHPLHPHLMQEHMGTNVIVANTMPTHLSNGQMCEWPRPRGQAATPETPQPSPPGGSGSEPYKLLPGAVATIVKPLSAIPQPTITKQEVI
Procedure, shortened: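 Endpoint reflects transcriptional activation of a GAL4-UAS reporter by an HNF4a-GAL4 chimera in transfected HepG2 cells, 24 h post-dosing. Fluorescence from RT-PCR products separated by capillary electrophoresis; DMSO baseline.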

[5] = ATG_M_32_TRANS: Attagene TRANS-FACTORIAL HepG2 Assay for M32 Transcription Factor (Internal Marker) (AID 2282984); settings: HepG2 Attagene TRANS M32 internal marker reporter;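 also: transcript level of a background control reporter unit measured by RT-PCR and capillary electrophoresis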
Procedure, shortened: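 Internal-marker readout from a multiplexed transcription reporter panel. HepG2 cells were transfected with GAL4-UAS reporter units, treated 24 hours, and reporter transcript levels determined by fluorescence after RT-PCR and capillary separation.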

[6] = molecular target: Nuclear receptor subfamily 4 group A member 2 (Homo sapiens) (UniProt P43354); assay: ATG_NURR1_TRANS: Attagene TRANS-FACTORIAL HepG2 Assay for human Nuclear Receptor Related Protein 1 (NURR1) (AID 2282985); settings: HepG2 Attagene TRANS reporter, mRNA readout
Sequence of Nuclear receptor subfamily 4 group A member 2 (Homo sapiens) (P43354 whole entry, looked up): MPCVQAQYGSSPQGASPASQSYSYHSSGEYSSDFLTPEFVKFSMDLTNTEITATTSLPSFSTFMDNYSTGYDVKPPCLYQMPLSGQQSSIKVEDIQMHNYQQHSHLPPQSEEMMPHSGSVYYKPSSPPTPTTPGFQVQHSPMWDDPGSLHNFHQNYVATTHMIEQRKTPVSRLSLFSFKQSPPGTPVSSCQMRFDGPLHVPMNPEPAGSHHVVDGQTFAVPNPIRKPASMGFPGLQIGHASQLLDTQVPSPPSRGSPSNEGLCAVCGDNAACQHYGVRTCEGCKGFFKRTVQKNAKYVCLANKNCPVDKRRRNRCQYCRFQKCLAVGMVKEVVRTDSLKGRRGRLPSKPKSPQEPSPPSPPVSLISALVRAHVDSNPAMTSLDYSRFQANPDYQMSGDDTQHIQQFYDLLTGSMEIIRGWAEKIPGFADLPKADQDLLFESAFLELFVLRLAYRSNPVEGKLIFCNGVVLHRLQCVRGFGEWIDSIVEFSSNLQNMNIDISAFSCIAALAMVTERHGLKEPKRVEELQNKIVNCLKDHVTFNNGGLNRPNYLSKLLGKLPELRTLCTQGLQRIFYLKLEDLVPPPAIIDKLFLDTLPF
Procedure, shortened: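 Endpoint: reporter mRNA increase relative to DMSO. HepG2 cells transfected with reporter units, treated 24 h; RNA processed by RT-PCR, labelling, HpaI digestion and capillary electrophoresis.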

[7] = molecular target: Transcriptional activator Myb (Homo sapiens) (UniProt P10242); assay: ATG_Myb_CIS: Attagene CIS-FACTORIAL HepG2 Assay for human Myeloblastosis (Myb) Proto-Oncogene Transcription Factor (AID 2282986; active = hit-call score of the fitted dose curve at least 0.9, where 1 is the maximum; inactive = score below 0.9); settings: HepG2 Attagene CIS-FACTORIAL Myb reporter transcription; actives raise or lower the signal
Sequence of Transcriptional activator Myb (Homo sapiens) (P10242 whole entry, looked up): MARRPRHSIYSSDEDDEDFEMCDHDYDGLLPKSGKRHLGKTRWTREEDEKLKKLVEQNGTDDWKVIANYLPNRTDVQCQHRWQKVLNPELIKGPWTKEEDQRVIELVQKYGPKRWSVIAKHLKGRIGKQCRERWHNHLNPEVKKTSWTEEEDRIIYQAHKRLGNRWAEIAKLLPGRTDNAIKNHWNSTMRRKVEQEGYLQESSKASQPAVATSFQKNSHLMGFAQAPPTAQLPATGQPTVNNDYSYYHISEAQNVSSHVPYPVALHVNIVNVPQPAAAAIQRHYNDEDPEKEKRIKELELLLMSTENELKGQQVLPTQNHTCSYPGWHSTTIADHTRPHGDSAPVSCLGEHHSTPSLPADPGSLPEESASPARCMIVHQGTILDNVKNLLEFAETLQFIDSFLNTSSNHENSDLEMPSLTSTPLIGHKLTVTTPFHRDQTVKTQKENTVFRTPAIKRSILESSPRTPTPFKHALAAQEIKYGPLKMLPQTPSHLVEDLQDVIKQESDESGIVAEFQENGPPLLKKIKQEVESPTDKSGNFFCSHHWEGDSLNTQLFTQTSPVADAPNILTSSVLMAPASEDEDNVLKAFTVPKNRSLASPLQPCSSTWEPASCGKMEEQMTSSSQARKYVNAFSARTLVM
Procedure, shortened: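 After 24 h of compound dosing, total RNA from transfected HepG2 cells is reverse-transcribed and the reporter sequences amplified, labeled and separated by capillary electrophoresis. Values come from bidirectional fitting against DMSO.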

[8] = molecular target: Nuclear respiratory factor 1 (Homo sapiens) (UniProt Q16656); assay: ATG_NRF1_CIS: Attagene CIS-FACTORIAL HepG2 Assay for human Nuclear Respiratory Factor 1 (NRF1) Orphan Gene (AID 2282987; active = hit-call score of the fitted dose curve at least 0.9, where 1 is the maximum; inactive = score below 0.9); settings: HepG2 NRF1 cis-element reporter, Attagene multiplex; actives raise or lower the signal
Sequence of Nuclear respiratory factor 1 (Homo sapiens) (Q16656 whole entry, looked up): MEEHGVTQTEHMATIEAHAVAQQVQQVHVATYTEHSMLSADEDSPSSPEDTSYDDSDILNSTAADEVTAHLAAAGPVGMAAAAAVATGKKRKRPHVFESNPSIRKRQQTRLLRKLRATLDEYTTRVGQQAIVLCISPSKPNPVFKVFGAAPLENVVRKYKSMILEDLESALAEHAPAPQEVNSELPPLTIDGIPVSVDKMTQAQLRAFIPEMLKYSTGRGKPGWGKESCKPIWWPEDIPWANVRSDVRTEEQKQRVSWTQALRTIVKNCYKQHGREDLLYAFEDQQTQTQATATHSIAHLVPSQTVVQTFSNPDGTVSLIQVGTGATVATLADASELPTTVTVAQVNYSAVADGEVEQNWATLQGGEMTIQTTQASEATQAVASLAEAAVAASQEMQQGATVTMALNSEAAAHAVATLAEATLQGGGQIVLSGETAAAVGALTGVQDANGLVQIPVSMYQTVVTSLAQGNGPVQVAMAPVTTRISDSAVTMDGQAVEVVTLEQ
Procedure, shortened: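 Measured: fluorescent reporter-specific RT-PCR products from transfected HepG2 cells, separated by capillary electrophoresis. Exposure lasted 24 h. Analysis used bidirectional curve fitting with DMSO as negative control.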

[9] = molecular target: Bile acid receptor (Homo sapiens) (UniProt Q96RI1); assay: ATG_FXR_TRANS: Attagene TRANS-FACTORIAL HepG2 Assay for Farnesoid X Receptor (FXR) (AID 2282979); settings: HepG2 Attagene TRANS FXR-GAL4 reporter transcription;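 also: hits raise reporter mRNA above DMSO so AC50 marks FXR activation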
Sequence of Bile acid receptor (Homo sapiens) (Q96RI1 whole entry, looked up, the tested form may be a part): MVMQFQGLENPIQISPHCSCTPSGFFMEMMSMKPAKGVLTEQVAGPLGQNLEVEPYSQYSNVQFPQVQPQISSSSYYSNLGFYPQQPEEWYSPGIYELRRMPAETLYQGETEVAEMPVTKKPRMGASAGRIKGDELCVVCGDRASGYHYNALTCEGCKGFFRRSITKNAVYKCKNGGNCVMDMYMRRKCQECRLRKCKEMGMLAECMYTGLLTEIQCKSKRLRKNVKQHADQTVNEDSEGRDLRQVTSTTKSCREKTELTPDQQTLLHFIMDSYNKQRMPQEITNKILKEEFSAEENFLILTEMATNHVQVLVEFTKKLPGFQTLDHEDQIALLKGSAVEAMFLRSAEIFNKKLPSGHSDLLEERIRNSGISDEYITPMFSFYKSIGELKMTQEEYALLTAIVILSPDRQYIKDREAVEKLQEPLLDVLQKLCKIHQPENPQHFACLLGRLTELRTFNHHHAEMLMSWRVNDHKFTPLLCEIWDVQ
Procedure, shortened: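 Chimeric FXR-GAL4 activity in transiently transfected human HepG2 liver cells is scored as induction of reporter mRNA after 24 h of dosing. Detection uses RT-PCR with fluorescent labelling and capillary electrophoresis, with DMSO serving as baseline.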

[10] = ATG_M_06_TRANS: Attagene TRANS-FACTORIAL HepG2 Assay for M06 Transcription Factor (Internal Marker) (AID 2282983); settings: HepG2 Attagene TRANS M06 internal marker reporter
Procedure, shortened: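 Human liver HepG2 cells bearing transiently transfected chimeric NR-GAL4 reporter units were treated with chemicals for 24 h. Total RNA was reverse-transcribed, reporter sequences amplified and labelled, then quantified by capillary electrophoresis. Activity was fitted upward relative to DMSO.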

Measured: AC50

C[C@H]1O[C@@H](O[C@H]2[C@@H](O)C[C@H](O[C@H]3[C@@H](O)C[C@H](O[C@H]4CC[C@@]5(C)[C@H](CC[C@@H]6[C@@H]5C[C@@H](O)[C@]5(C)[C@@H](C7=CC(=O)OC7)CC[C@]65O)C4)O[C@@H]3C)O[C@@H]2C)C[C@H](O)[C@@H]1O
active: [7] 428 nM | [8] 0.00312 µM
not listed: [9] | [10]
inactive: all other assays above

OCC#CCO
not listed: [2] | [3] | [4]
inactive: all other assays above

CCCC(C)C(O)CC (stereo not given)
inactive: [1] | [2] | [3] | [6] | [7] | [8]

C=C(C)[C@@H]1CC=C(C)C(=O)C1
not listed: [6] | [9] | [10]
inactive: all other assays above

CC1C2CC(CC2C2CCCC(O)C2)C1(C)C (stereo not given)
active: [2] 33.4 µM | [3] 62.5 µM
not listed: [4] | [9]
inactive: all other assays above

CCCCCCCCN1CCCC1=O
inactive: [1] | [9] | [10] | [7] | [8]

Clc1ccc(C(c2ccccc2Cl)C(Cl)Cl)cc1 (stereo not given)
active: [8] 44.2 µM
inactive: [1] | [9] | [10] | [5] | [7]

NCCNc1cccc2ccccc12
not listed: [5] | [6] | [9]
inactive: all other assays above

Nc1ccc(N)c2c1C(=O)c1ccccc1C2=O
not listed: [2] | [3] | [10]
inactive: all other assays above

O=C(O)c1cc(C(=O)O)cc([N+](=O)[O-])c1
inactive: [1] | [2] | [3] | [5] | [7] | [8]

COc1cc(C(C)C)ccc1C
inactive: [1] | [9] | [10] | [7] | [8]

Cc1ccc(S(=O)(=O)Oc2ccc(N=Nc3ccc(-c4ccc(N=Nc5c(O)ccc6cc(S(=O)(=O)O)cc(S(=O)(=O)O)c56)c(C)c4)cc3C)cc2)cc1
not listed: [4] | [9] | [10]
inactive: all other assays above

C=CC(=C)CCCC(C)(C)OC(C)=O
not listed: [5] | [6] | [9]
inactive: all other assays above

C=CC(C)(O)CCC=C(C)C (stereo not given)
not listed: [4] | [5] | [9]
inactive: all other assays above

CCCCCCCCCCCCN1CCCCCC1=O
not listed: [5] | [6] | [9]
inactive: all other assays above

CN(C)CCOc1ccc(/C(=C(/CCCl)c2ccccc2)c2ccccc2)cc1
inactive: [1] | [2] | [3] | [5] | [7] | [8]

O=C1OC[C@H](Cc2cccc(O)c2)[C@H]1Cc1cccc(O)c1
inactive: [1] | [2] | [3] | [4] | [7] | [8]

CCNCCO
not listed: [2] | [3] | [5]
inactive: all other assays above

Cc1ccc(S(N)(=O)=O)cc1
inactive: [1] | [9] | [4] | [5] | [7] | [8]

CS(=O)(=O)c1ccc(Cl)cc1
not listed: [4] | [6] | [9]
inactive: all other assays above

COC(C)(C)CC(C)=O
not listed: [9]
inactive: all other assays above

CCOC(=O)CN
inactive: [1] | [9] | [4] | [10] | [7] | [8]

CCCCCCCC(=O)OCC(O)CO (stereo not given)
inactive: [1] | [3] | [4] | [6] | [7] | [8]

COCCOCCOCCO
not listed: [2] | [9] | [10]
inactive: all other assays above

CC(=O)O[C@@H]1C[C@@H]2CC[C@@]1(C)C2(C)C
inactive: [1] | [3] | [4] | [5] | [7] | [8]

C[C@H](CCC(=O)NCC(=O)O)[C@H]1CC[C@H]2[C@@H]3[C@H](O)C[C@@H]4C[C@H](O)CC[C@]4(C)[C@H]3C[C@H](O)[C@]12C
inactive: [1] | [3] | [4] | [6] | [7] | [8]

C=C(C)C(=O)OCCOCCOCCOC(=O)C(=C)C
inactive: [1] | [2] | [7] | [8]

CCc1cc(Cc2cc(CC)cc(C(C)(C)C)c2O)c(O)c(C(C)(C)C)c1
inactive: [1] | [3] | [4] | [10] | [7] | [8]

N[C@@H](Cc1cc(I)c(Oc2cc(I)c(O)c(I)c2)c(I)c1)C(=O)O
not listed: [2] | [9]
inactive: all other assays above

CN1CCOCC1
inactive: [1] | [2] | [7] | [8]

c1ccc2cc(Nc3ccc(Nc4ccc5ccccc5c4)cc3)ccc2c1
inactive: [1] | [2] | [10] | [6] | [7] | [8]
